Experimental data: PubChem BioAssay (NCATS)
Where “and” joins values, the source holds several entries; their conditions need not be identical. Identical values can stand only once. Inconclusive results are not listed. Where a call stands in place of a potency, no number is given. More than one record can exist for a structure, and the calls need not agree. Calls of active or inactive are those of the source. Unless noted, calls come from the whole dose curve; as a rule, active = well fitted curve in the direction sought with a large enough effect; inconclusive = small, poorly fitted or top-dose-only effect, or another doubt; inactive = no such curve, though single readings can be large; an effect the other way counts as inactive or inconclusive.

How the values were obtained:
[1] = target: Cytochrome P450 1A2 (Homo sapiens) (UniProt P05177); test: p450-cyp1a2 (AID 410; calls by dose curve; note: potency is the fitted concentration of half-maximal effect)
In short: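 Inhibition was calculated relative to 57 uM furafylline (full inhibition). The reaction used human CYP1A2 at 20nM with Luciferin-ME at its Km, 100uM, driven by an NADPH-regenerating system for 60 min at room temperature.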

[2] = target: Glucocorticoid receptor (Homo sapiens) (UniProt P04150); test: GR-GFP Redistribution (AID 450;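 active = compounds whose dose series gives a full or clear partial fitted curve of increased nuclear translocation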; note: potency is the fitted concentration of half-maximal effect); details: U2OS GR-GFP nuclear translocation, laser cytometry, 2 h
[3] = target: Glucocorticoid receptor (Homo sapiens) (UniProt P04150); test: GR-EFC Redistribution (AID 451; calls by dose curve; note: potency is the fitted concentration of half-maximal effect); details: CHO-K1 GR-EFC translocation, beta-gal luminescence, 2 h
In short: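 CHO-K1 cells expressing nuclear EA and GR-ED fragments of b-gal; compounds titrated up to 46 uM final, 2 h at 37 C. GR nuclear translocation read as complemented b-gal luminescence after 1 h RT detection.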

[4] = target: DNA dC->dU-editing enzyme APOBEC-3G (Homo sapiens) (UniProt Q9HC16); test: qHTS for inhibitors of Vif-A3G interactions: Validation (AID 588379)
In short: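 HeLa cells stably expressing Vif and A3G-eYFP, 700 cells/well, incubated overnight at 37 deg C, then exposed to compound overnight at 37 deg C. Inhibition of Vif-mediated degradation read as increased yellow fluorescence (Ex 488/Em 500-530) by laser-scanning cytometry.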

[5] = test system: Zika virus NS2B-NS3 protease; test: Primary screen GU AMC qHTS for Zika virus inhibitors (AID 1347154); note: nearly all actives have a fitted effect of over 70% in size; note: potency is the fitted concentration of half-maximal effect
In short: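 Unlinked Zika NS2B hydrophilic domain–NS3 protease complex at 25 nM in 10 mM Tris-HCl pH 8.0, 0.01% Tween 20, with an AMC peptide substrate. Fluorescence change (340/450 nm) over 15 min at room temperature, normalized to controls, fitted to 4-parameter Hill.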

[6] = Primary qHTS for small molecule stabilizers of the endoplasmic reticulum resident proteome: Secreted ER Calcium Modulated Protein (SERCaMP) assay (AID 1508630)
In short: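 GLuc-SERCaMP-expressing SH-SY5Y cells, pretreated 16 h with compound, are challenged with thapsigargin to empty ER calcium stores; after 4 h, coelenterazine is added directly to the medium and luminescence is imaged.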

[7] = target: Mitogen-activated protein kinase 10 (Mus musculus) (UniProt Q61831); test: JNK3 AlphaScreen Assay (AID 530; active = well fitted curve in either direction with a large enough effect, not every such curve was filed as active;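 note: kinase came from lysate of stimulated human HepG2 cells; signal reports phosphorylation of biotinylated GST-cJun 1-79 at Ser73 with 10 µM ATP; series mostly up to about 57 µM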)
In short: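 qHTS format: compounds tested as titrations against IL-1beta/TNF-alpha-activated HepG2 lysate JNK3 with biotin-GST-cJun substrate and 10 uM ATP at room temperature. Loss of anti-phospho-cJun AlphaScreen signal indicates inhibition.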

[8] = target: Cytochrome P450 3A4 (Homo sapiens) (UniProt P08684); test: qHTS Assay for Activators of Cytochrome P450 3A4 (AID 885); note: nearly all actives have a fitted effect of over 65% in size
In short: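 Steps: enzyme/substrate mix dispensed; compound added, 10 min RT; NADPH regeneration solution added, 60 min RT; luciferin detection buffer stops reaction; 20 min later luminescence measured.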

[9] = target: 3',5'-cyclic-AMP phosphodiesterase 4B (Homo sapiens) (UniProt Q07343); test: qHTS Assay for Inhibitors of PDE-IV (AID 607; active = well fitted activation curve with a large enough effect in the main read-out, with a control signal flat, not every such curve was filed as active)
In short: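 The readout is membrane depolarisation from a cAMP-sensing CNG channel, detected with a potential dye at ex 535/em 590. Cells were HEK293-derived (endogenous PDE-IV) at 1000 cells/well, titrated up to 22.9 uM final.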

[10] = target: Cytochrome P450 2D6 (Homo sapiens) (UniProt P10635); test: qHTS Assay for Inhibitors and Substrates of Cytochrome P450 2D6 (AID 891); note: potency is the fitted concentration of half-maximal effect; nearly all actives have a fitted effect of over 60% in size
In short: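 Human CYP2D6 (5 nM) with 30 uM Luciferin-ME EGE (at Km) in 100 mM KPO4, compound preincubated 10 min, then NADPH regeneration system for 60 min at room temperature. Luciferin read by luminescence; normalized to 1.43 uM quinidine.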

[11] = target: Cytochrome P450 3A4 (Homo sapiens) (UniProt P08684); test: qHTS Assay for Inhibitors and Substrates of Cytochrome P450 3A4 (AID 884); note: potency is the fitted concentration of half-maximal effect; nearly all actives have a fitted effect of over 50% in size
In short: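 20 nM human CYP3A4 with 25 uM Luciferin-PPXE (at KM) in 200 mM KPO4, preincubated 10 min with compound; NADPH regeneration started a 60 min RT reaction. Luciferin detected by luminescence, normalized to 57 uM ketoconazole as full inhibition.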

[12] = target: Ubiquitin carboxyl-terminal hydrolase 1 (Homo sapiens) (UniProt O94782); test: Inhibitors of USP1/UAF1: Pilot qHTS (AID 504865);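 note: rhodamine fluorescence freed from ubiquitin-rhodamine substrate followed over time; top concentration of the series differs between compounds; nearly all actives have a fitted effect of over 35% in size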
In short: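 Kinetic fluorescence assay: 1nM USP1/UAF1, 15 min compound preincubation, then 150nM Ub-Rho; 480/540 nm.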

Cytochrome P450 3A4 (Homo sapiens), sequence (P08684 whole entry, looked up): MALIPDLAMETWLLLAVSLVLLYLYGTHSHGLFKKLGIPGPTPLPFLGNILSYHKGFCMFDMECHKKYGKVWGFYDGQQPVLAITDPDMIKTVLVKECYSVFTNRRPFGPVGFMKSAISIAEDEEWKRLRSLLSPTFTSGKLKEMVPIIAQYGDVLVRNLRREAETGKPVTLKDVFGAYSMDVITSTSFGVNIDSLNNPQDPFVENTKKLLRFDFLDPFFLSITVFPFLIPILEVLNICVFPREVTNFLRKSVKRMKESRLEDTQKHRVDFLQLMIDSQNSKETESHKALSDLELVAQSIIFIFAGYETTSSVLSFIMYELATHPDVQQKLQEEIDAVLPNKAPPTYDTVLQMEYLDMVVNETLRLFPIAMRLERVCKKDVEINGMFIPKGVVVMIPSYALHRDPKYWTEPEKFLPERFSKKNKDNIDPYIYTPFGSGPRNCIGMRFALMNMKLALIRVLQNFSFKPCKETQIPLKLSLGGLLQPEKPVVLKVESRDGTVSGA
3',5'-cyclic-AMP phosphodiesterase 4B (Homo sapiens), sequence (Q07343 whole entry, looked up): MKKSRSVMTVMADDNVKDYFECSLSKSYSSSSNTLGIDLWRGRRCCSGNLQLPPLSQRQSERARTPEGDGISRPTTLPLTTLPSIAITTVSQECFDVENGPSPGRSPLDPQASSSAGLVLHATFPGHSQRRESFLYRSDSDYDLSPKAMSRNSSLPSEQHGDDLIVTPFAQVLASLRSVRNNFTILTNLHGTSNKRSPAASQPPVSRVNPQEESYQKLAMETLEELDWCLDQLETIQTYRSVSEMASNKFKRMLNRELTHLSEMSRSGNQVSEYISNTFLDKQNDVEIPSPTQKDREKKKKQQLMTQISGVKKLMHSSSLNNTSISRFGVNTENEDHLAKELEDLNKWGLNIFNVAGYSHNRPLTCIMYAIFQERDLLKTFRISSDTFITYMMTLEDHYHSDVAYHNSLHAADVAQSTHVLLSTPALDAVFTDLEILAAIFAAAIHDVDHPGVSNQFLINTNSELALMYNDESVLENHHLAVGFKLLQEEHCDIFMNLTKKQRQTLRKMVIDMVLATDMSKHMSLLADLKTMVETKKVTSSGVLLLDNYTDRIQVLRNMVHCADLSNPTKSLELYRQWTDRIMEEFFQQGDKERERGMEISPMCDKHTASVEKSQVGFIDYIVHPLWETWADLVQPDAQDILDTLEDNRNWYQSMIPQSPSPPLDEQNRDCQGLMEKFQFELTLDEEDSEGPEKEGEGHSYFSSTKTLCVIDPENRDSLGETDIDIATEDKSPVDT
Glucocorticoid receptor (Homo sapiens), sequence (P04150 whole entry, looked up, the tested form may be a part): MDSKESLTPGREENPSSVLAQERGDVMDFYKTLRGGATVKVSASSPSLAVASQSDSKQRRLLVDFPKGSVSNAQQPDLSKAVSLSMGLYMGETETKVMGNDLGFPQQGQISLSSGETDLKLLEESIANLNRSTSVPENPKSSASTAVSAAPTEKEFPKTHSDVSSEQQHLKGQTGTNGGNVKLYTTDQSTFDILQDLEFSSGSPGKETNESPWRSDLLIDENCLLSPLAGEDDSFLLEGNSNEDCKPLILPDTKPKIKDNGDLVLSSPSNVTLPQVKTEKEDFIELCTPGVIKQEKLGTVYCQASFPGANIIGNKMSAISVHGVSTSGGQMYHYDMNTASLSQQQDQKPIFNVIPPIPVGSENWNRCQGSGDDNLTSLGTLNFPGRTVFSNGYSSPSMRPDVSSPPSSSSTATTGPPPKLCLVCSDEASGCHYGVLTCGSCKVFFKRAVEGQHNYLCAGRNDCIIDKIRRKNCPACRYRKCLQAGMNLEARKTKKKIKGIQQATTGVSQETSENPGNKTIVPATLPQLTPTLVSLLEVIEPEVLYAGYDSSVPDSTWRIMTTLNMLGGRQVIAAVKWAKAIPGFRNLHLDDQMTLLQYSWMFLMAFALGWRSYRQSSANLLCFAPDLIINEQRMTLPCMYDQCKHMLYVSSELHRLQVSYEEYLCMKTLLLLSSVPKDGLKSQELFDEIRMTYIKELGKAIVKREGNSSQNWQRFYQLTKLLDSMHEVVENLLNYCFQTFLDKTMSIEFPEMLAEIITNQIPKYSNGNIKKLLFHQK
Cytochrome P450 2D6 (Homo sapiens), sequence (P10635 whole entry, looked up): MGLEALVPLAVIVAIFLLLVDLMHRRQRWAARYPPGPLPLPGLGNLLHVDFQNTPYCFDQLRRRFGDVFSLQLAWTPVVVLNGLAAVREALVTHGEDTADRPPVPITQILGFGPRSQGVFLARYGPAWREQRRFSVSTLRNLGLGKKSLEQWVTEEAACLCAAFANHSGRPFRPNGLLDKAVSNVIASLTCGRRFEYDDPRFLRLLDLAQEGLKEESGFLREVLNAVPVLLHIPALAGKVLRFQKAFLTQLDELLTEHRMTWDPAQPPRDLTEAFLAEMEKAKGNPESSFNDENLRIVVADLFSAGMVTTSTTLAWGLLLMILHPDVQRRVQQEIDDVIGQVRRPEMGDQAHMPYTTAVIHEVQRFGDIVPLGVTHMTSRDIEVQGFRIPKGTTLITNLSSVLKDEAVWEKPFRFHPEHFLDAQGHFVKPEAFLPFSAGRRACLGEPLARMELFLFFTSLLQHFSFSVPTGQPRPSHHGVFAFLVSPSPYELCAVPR
DNA dC->dU-editing enzyme APOBEC-3G (Homo sapiens), sequence (Q9HC16 whole entry, looked up): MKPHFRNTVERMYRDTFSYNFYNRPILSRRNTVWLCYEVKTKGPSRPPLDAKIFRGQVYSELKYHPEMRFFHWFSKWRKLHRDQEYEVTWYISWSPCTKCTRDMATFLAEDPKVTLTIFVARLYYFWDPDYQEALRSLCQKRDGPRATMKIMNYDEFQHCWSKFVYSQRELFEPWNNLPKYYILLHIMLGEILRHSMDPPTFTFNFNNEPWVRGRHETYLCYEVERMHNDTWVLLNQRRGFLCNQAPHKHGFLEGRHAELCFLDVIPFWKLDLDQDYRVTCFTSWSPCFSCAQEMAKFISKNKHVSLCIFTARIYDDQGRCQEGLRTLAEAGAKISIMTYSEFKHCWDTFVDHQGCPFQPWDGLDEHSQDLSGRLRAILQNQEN
Cytochrome P450 1A2 (Homo sapiens), sequence (P05177 whole entry, looked up): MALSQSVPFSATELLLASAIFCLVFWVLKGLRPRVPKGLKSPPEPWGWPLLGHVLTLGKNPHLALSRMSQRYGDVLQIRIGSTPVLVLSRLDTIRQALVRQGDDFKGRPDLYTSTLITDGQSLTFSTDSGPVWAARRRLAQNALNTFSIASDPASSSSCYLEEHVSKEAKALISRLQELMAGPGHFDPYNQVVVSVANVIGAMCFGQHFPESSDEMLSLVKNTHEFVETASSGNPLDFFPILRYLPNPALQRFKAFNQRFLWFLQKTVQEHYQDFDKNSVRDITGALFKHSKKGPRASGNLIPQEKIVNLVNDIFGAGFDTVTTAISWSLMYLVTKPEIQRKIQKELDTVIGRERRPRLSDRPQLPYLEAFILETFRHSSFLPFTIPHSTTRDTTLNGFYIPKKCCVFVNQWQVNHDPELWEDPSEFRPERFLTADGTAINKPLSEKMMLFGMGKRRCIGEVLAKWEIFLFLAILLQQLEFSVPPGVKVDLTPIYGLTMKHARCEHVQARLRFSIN
Ubiquitin carboxyl-terminal hydrolase 1 (Homo sapiens), sequence (O94782 whole entry, looked up): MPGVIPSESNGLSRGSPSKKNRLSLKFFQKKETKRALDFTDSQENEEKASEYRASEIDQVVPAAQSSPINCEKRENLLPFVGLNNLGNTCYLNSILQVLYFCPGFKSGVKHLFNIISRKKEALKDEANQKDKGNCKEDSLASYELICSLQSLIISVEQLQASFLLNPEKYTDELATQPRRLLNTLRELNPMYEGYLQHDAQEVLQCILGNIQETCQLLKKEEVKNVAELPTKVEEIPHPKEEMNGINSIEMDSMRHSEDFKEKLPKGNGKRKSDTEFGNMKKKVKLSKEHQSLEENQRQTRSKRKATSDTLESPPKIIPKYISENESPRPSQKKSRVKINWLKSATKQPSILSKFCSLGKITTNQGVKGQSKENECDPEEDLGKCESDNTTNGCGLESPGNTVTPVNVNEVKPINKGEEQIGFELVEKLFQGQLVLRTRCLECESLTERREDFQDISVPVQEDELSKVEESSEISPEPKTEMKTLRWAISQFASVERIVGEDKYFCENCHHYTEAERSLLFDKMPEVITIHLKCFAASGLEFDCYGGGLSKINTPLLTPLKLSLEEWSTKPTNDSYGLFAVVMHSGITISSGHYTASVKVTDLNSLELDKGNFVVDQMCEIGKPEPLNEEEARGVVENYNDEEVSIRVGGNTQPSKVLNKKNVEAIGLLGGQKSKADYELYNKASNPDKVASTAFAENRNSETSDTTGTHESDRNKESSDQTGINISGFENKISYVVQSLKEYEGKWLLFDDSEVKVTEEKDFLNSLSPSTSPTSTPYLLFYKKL

Compound | Potency [1] | Potency [2] | Potency [3] | Potency [4] | Potency [5] | Potency [6] | Potency [7] | Potency [8] | Potency [9] | Potency [10] | Potency [11] | Potency [12]
COc1ccc2[nH]c(C(=O)c3ccccc3)cc2c1 | 0.1 µM (active) | > 46 µM (inactive) | > 46 µM (inactive) | inactive | inactive | inactive |  |  |  |  |  | 
C[N+]1(C)CCc2cc3c(cc2[C@@H]1[C@@H]1C(=O)Oc2c1ccc1c2OCO1)OCO3 | inactive and 1.26 µM (active) | > 46 µM (inactive) | > 46 µM (inactive) | inactive | inactive | inactive | inactive | inactive |  |  |  | 
O=C1c2ccccc2CC[C@H]1CNCCc1ccc(O)cc1 | 20 µM (active) | > 46 µM (inactive) | > 46 µM (inactive) |  | inactive | inactive |  | inactive | inactive | 0.398 µM (active) |  | 
N[C@@H](Cc1cc(-c2ccc(Cl)cc2Cl)cc(CP(=O)(O)O)c1O)C(=O)O | 20 µM (active) | > 46 µM (inactive) | > 46 µM (inactive) |  | 23.8 µM (active) | inactive | inactive |  | inactive |  |  | 
CCOC(OCC)P(=O)(O)CCCNCc1ccc(Cl)c(Cl)c1 | inactive | > 46 µM (inactive) | > 46 µM (inactive) | inactive | inactive | inactive | inactive |  |  |  |  | 
C=CCN1CCN(c2nc3ccccc3nc2C#N)CC1 | 0.1 µM (active) | > 46 µM (inactive) | > 46 µM (inactive) | inactive | inactive | inactive |  | inactive | inactive | 1.26 µM (active) |  | 
O=C(c1ccccc1)[C@@H]1O[C@H]1c1ccc(-c2ccccc2)cc1 | 6.31 µM (active) | > 46 µM (inactive) | > 46 µM (inactive) | inactive | inactive | inactive | inactive |  |  |  |  | 
CC[C@]1(O)C[C@@H]2CN(CCc3c([nH]c4ccccc34)[C@](C(=O)OC)(c3cc4c(cc3OC)N(C)[C@H]3[C@](O)(C(=O)OC)[C@@H](C(=O)OC)[C@@]5(CC)C=CCN6CC[C@@]43[C@@H]65)C2)C1 | inactive | > 46 µM (inactive) | > 46 µM (inactive) | inactive | inactive | inactive | inactive | inactive |  |  |  | 
O=S(=O)(NCCCCCCc1ccccc1)c1cccc2c(Cl)cccc12 | 15.8 µM (active) | > 46 µM (inactive) | > 46 µM (inactive) | inactive | inactive | inactive |  | inactive |  |  | 2.51 µM (active) | 
O=C1C(=O)N(Cc2ccc(Cl)c(Cl)c2)c2ccccc21 | 12.6 µM (active) | > 46 µM (inactive) | > 46 µM (inactive) |  | inactive | inactive |  | inactive |  | 3.98 µM (active) |  | 
COc1cccc(CNc2ccc3nc(-c4ccc(N)cc4)c(OC)n3n2)c1 | 39.8 µM (active) | > 46 µM (inactive) |  | inactive | inactive | inactive | inactive | inactive |  |  | 5.01 µM (active) | inactive
N[C@@H](C(=O)O)c1cc(O)ccc1Cl | 15.8 µM (active) | > 46 µM (inactive) | > 46 µM (inactive) | inactive | inactive | inactive | inactive | inactive | inactive |  |  | 
